# Experimental data from the supplement of paper PMC8728848.
# The full list was thinned out, with the strongest signals kept by preference.
# Experiments:
# Experiment in all cases: glycan array binding signal (z-score within array); higher = stronger binding
# Conditions in all cases: glycan notation: IUPAC condensed, linker removed
# [1] = target: Fuc(a1-2)Gal(b1-3)GalNAc(a1-3)[Fuc(a1-2)]Gal(b1-4)GlcNAc
# Method in brief: (§1)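 The binding signal is a Z-score computed within each array. Data were drawn from 3228 arrays in the Consortium for Functional Glycomics database, restricted to those with a known protein sequence. Scores were averaged over arrays of the same protein sequence at different concentrations or buffers, and over linkers, and negative values can be taken as non-binding.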
# [2] = target: Fuc(a1-2)Gal(b1-4)Fuc(a1-3)]GlcNAc(b1-2)Man(a1-3)[Fuc(a1-2)Gal(b1-4)[Fuc(a1-3)]GlcNAc(b1-2)Man(a1-6)]Man(b1-4)GlcNAc(b1-4)GlcNAc
# Method in brief: as §1
# [3] = target: Fuc(a1-2)Gal6S(b1-4)Glc6S
# Method in brief: as §1
# [4] = target: Fuc(a1-2)[GalNAc(a1-4)]Gal(b1-4)GlcNAc
# Method in brief: as §1
# [5] = target: Fuc(a1-3)[Gal(b1-4)]Glc6S
# Method in brief: as §1
# [6] = target: Fuc(a1-3)[Gal(b1-4)]GlcNAc(b1-2)Man(a1-3)[Fuc(a1-3)[Gal(b1-4)]GlcNAc(b1-2)Man(a1-6)]Man(b1-4)GlcNAc(b1-4)GlcNAc
# Method in brief: as §1
# [7] = target: Fuc(a1-3)[Gal(b1-4)]GlcNAc(b1-3)Gal(b1-4)[Fuc(a1-3)]GlcNAc(b1-3)Gal(b1-4)[Fuc(a1-3)]GlcNAc
# Method in brief: as §1
# [8] = target: Fuc(a1-3)[Gal(b1-4)]GlcNAc(b1-4)Gal(b1-4)[Fuc(a1-3)]GlcNAc
# Method in brief: as §1
# Fuc(a1-4)GlcNAc = target: Fuc(a1-4)GlcNAc
# Method in brief: as §1
# Fuc(b1-3)GlcNAc = target: Fuc(b1-3)GlcNAc
# Method in brief: as §1
# Gal(a1-3)Gal = target: Gal(a1-3)Gal
# Method in brief: as §1
# [9] = target: Gal(a1-3)Gal(b1-4)GlcNAc(b1-2)Man(a1-3)[Gal(a1-3)Gal(b1-4)GlcNAc(b1-2)Man(a1-6)]Man(b1-4)GlcNAc(b1-4)GlcNAc
# Method in brief: as §1
# [10] = target: Gal(a1-3)Gal(b1-4)[Fuc(a1-3)]GlcNAc
# Method in brief: as §1
# [11] = target: Gal(a1-3)Gal(b1-4)[Fuc(a1-3)]GlcNAc(b1-2)Man(a1-3)[Gal(a1-3)Gal(b1-4)[Fuc(a1-3)]GlcNAc(b1-2)Man(a1-6)]Man(b1-4)GlcNAc(b1-4)GlcNAc
# Method in brief: as §1
# [12] = target: Gal(a1-4)Gal(b1-3)GlcNAc(b1-2)Man(a1-3)[Gal(a1-4)Gal(b1-3)GlcNAc(b1-2)Man(a1-6)]Man(b1-4)GlcNAc(b1-4)GlcNAc
# Method in brief: as §1
# Gal(a1-4)Gal(b1-4)GlcNAc = target: Gal(a1-4)Gal(b1-4)GlcNAc
# Method in brief: as §1
# [13] = target: Gal(a1-4)Gal(b1-4)GlcNAc(b1-2)Man(a1-3)[Gal(a1-4)Gal(b1-4)GlcNAc(b1-2)Man(a1-6)]Man(b1-4)GlcNAc(b1-4)GlcNAc
# Method in brief: as §1
# Gal(a1-4)GlcNAc = target: Gal(a1-4)GlcNAc
# Method in brief: as §1
# Gal(b1-3)GlcNAc(b1-2)Man = target: Gal(b1-3)GlcNAc(b1-2)Man
# Method in brief: as §1
# [14] = target: Gal(b1-3)GlcNAc(b1-3)Gal(b1-4)Glc
# Method in brief: as §1
# [15] = target: Gal(b1-3)GlcNAc(b1-3)Gal(b1-4)GlcNAc
# Method in brief: as §1
# [16] = target: Gal(b1-3)GlcNAc(b1-3)GalNAc
# Method in brief: as §1
# [17] = target: Gal(b1-3)[GlcNAc(b1-6)]GalNAc
# Method in brief: as §1
# [18] = target: Gal(b1-4)GlcNAc(b1-3)[Gal(b1-4)GlcNAc(b1-6)]GalNAc
# Method in brief: as §1
# Gal(b1-4)GlcNAc6P = target: Gal(b1-4)GlcNAc6P
# Method in brief: as §1
# GalNAc(a1-3)Gal = target: GalNAc(a1-3)Gal
# Method in brief: as §1
# GalNAc(a1-3)GalNAc = target: GalNAc(a1-3)GalNAc
# Method in brief: as §1
# [19] = target: GalNAc(a1-3)GalNAc(a1-3)Gal(a1-4)Gal(b1-4)GlcNAc
# Method in brief: as §1
# [20] = target: GalNAc(b1-3)Gal(a1-6)Gal(b1-4)Glc
# Method in brief: as §1
# GalNAc(b1-3)GalNAc = target: GalNAc(b1-3)GalNAc
# Method in brief: as §1
# [21] = target: GalNAc(b1-4)GlcNAc(b1-2)Man
# Method in brief: as §1
# [22] = target: GlcNAc(a1-3)Gal(b1-4)GlcNAc
# Method in brief: as §1
# [23] = target: GlcNAc(b1-2)[GlcNAc(b1-6)]Man(a1-6)[GlcNAc(b1-2)Man(a1-3)]Man(b1-4)GlcNAc(b1-4)GlcNAc
# Method in brief: as §1
# [24] = target: GlcNAc(b1-3)Gal(b1-4)GlcNAc(b1-3)Gal(b1-4)GlcNAc(b1-2)[GlcNAc(b1-3)Gal(b1-4)GlcNAc(b1-3)Gal(b1-4)GlcNAc(b1-6)]Man(a1-6)[GlcNAc(b1-3)Gal(b1-4)GlcNAc(b1-3)Gal(b1-4)GlcNAc(b1-2)Man(a1-3)]Man(b1-4)GlcNAc(b1-4)[Fuc(a1-6)]GlcNAc
# Method in brief: as §1
# [25] = target: GlcNAc(b1-3)Gal(b1-4)GlcNAc(b1-6)[GlcNAc(b1-3)]Gal(b1-4)GlcNAc
# Method in brief: as §1
# GlcNAc(b1-3)Man = target: GlcNAc(b1-3)Man
# Method in brief: as §1
# Kdn(a2-3)Gal(b1-3)GalNAc = target: Kdn(a2-3)Gal(b1-3)GalNAc
# Method in brief: as §1
# [26] = target: Man(a1-2)Man(a1-3)[Man(a1-2)Man(a1-6)]Man(a1-6)[Man(a1-2)Man(a1-2)Man(a1-3)]Man(b1-4)GlcNAc(b1-4)GlcNAc
# Method in brief: as §1
# [27] = target: Man(a1-2)Man(a1-6)[Man(a1-3)]Man(a1-6)[Man(a1-2)Man(a1-2)Man(a1-3)]Man(b1-4)GlcNAc(b1-4)GlcNAc
# Method in brief: as §1
# [28] = target: Man(a1-3)[Man(a1-6)]Man(b1-4)GlcNAc(b1-4)[Fuc(a1-6)]GlcNAc
# Method in brief: as §1
# [29] = target: Neu5Ac(a2-3)Gal(b1-3)GlcNAc(b1-3)Gal(b1-3)GlcNAc
# Method in brief: as §1
# [30] = target: Neu5Ac(a2-3)Gal(b1-4)GlcNAc(b1-2)Man(a1-3)[Neu5Ac(a2-3)Gal(b1-4)GlcNAc(b1-2)Man(a1-6)]Man(b1-4)GlcNAc(b1-4)[Fuc(a1-6)]GlcNAc
# Method in brief: as §1
# [31] = target: Neu5Ac(a2-3)Gal(b1-4)GlcNAc(b1-2)Man(a1-3)[Neu5Ac(a2-6)Gal(b1-4)GlcNAc(b1-2)Man(a1-6)]Man(b1-4)GlcNAc(b1-4)GlcNAc
# Method in brief: as §1
# [32] = target: Neu5Ac(a2-3)Gal(b1-4)GlcNAc(b1-3)Gal(b1-4)GlcNAc(b1-3)Gal(b1-4)GlcNAc
# Method in brief: as §1
# [33] = target: Neu5Ac(a2-3)Gal(b1-4)GlcNAc(b1-3)Gal(b1-4)GlcNAc(b1-3)Gal(b1-4)GlcNAc(b1-2)Man(a1-3)[Neu5Ac(a2-3)Gal(b1-4)GlcNAc(b1-3)Gal(b1-4)GlcNAc(b1-3)Gal(b1-4)GlcNAc(b1-2)Man(a1-6)]GalNAc
# Method in brief: as §1
# [34] = target: Neu5Ac(a2-3)Gal(b1-4)[Fuc(a1-3)]GlcNAc(b1-2)Man
# Method in brief: as §1
# [35] = target: Neu5Ac(a2-6)Gal(b1-4)GlcNAc(b1-2)Man(a1-6)[Gal(b1-4)GlcNAc(b1-2)Man(a1-3)]Man(b1-4)GlcNAc(b1-4)GlcNAc
# Method in brief: as §1
# [36] = target: Neu5Ac(a2-6)Gal(b1-4)GlcNAc(b1-3)Gal(b1-4)GlcNAc(b1-6)[Gal(b1-3)]GalNAc
# Method in brief: as §1
# [37] = target: Neu5Ac(a2-6)Gal(b1-4)GlcNAc(b1-3)GalNAc
# Method in brief: as §1
# [38] = target: Neu5Ac(a2-6)GalNAc(b1-4)GlcNAc6S
# Method in brief: as §1
# [39] = target: Neu5Gc(a2-3)Gal(b1-3)GlcNAc
# Method in brief: as §1
# [40] = target: Neu5Gc(a2-3)Gal(b1-4)[Fuc(a1-3)]GlcNAc
# Method in brief: as §1
# [41] = target: Neu5Gc(b2-6)Gal(b1-4)GlcNAc
# Method in brief: as §1
binder,measurement,setting,value
GSL-I (Griffonia simplicifolia) (protein) FNLPNFWSDVKDNIIFQGDANTTAGTLQLCKTNQYGNPLQYRAGRALYSDPVQLWDNKTGSVASFYTEFTFFLKITGDGPADGLAFFLAPPDSDVKDAGAYLGLFNKSTATQPSKNQVVAVEFDTWKNTDFPEPSYRHIGINVNSIVSVATKRWEDSDIFSGKIATARISYDGSAKILTVVLSYPDGADYILSHSVDLSKNLPNPIRVGISASTGANQFLTVYVLSWRFSSALQSTSVNAAMGPEIIRTVV,glycan array binding signal (z-score),[1],-0.242
same,glycan array binding signal (z-score),[2],0.367
same,glycan array binding signal (z-score),[3],-0.216
same,glycan array binding signal (z-score),[4],7.04
same,glycan array binding signal (z-score),[5],-0.16
same,glycan array binding signal (z-score),[6],-0.232
same,glycan array binding signal (z-score),[7],-0.188
same,glycan array binding signal (z-score),[8],-0.311
same,glycan array binding signal (z-score),Fuc(a1-4)GlcNAc,-0.215
same,glycan array binding signal (z-score),Fuc(b1-3)GlcNAc,-0.236
same,glycan array binding signal (z-score),Gal(a1-3)Gal,0.597
same,glycan array binding signal (z-score),[9],5.7
same,glycan array binding signal (z-score),[10],3.4
same,glycan array binding signal (z-score),[11],0.283
same,glycan array binding signal (z-score),[12],9.69
same,glycan array binding signal (z-score),Gal(a1-4)Gal(b1-4)GlcNAc,1.82
same,glycan array binding signal (z-score),[13],3.15
same,glycan array binding signal (z-score),Gal(a1-4)GlcNAc,4.53
same,glycan array binding signal (z-score),Gal(b1-3)GlcNAc(b1-2)Man,-0.124
same,glycan array binding signal (z-score),[14],-0.194
same,glycan array binding signal (z-score),[15],-0.226
same,glycan array binding signal (z-score),[16],-0.203
same,glycan array binding signal (z-score),[17],-0.102
same,glycan array binding signal (z-score),[18],-0.312
same,glycan array binding signal (z-score),Gal(b1-4)GlcNAc6P,-0.178
same,glycan array binding signal (z-score),GalNAc(a1-3)Gal,6.1
same,glycan array binding signal (z-score),GalNAc(a1-3)GalNAc,2.08
same,glycan array binding signal (z-score),[19],1.85
same,glycan array binding signal (z-score),[20],-0.191
same,glycan array binding signal (z-score),GalNAc(b1-3)GalNAc,-0.272
same,glycan array binding signal (z-score),[21],-0.143
same,glycan array binding signal (z-score),[22],-0.199
same,glycan array binding signal (z-score),[23],-0.121
same,glycan array binding signal (z-score),[24],0.036
same,glycan array binding signal (z-score),[25],-0.255
same,glycan array binding signal (z-score),GlcNAc(b1-3)Man,-0.193
same,glycan array binding signal (z-score),Kdn(a2-3)Gal(b1-3)GalNAc,-0.069
same,glycan array binding signal (z-score),[26],-0.033
same,glycan array binding signal (z-score),[27],-0.302
same,glycan array binding signal (z-score),[28],-0.305
same,glycan array binding signal (z-score),[29],-0.152
same,glycan array binding signal (z-score),[30],-0.283
same,glycan array binding signal (z-score),[31],-0.197
same,glycan array binding signal (z-score),[32],-0.261
same,glycan array binding signal (z-score),[33],2.34
same,glycan array binding signal (z-score),[34],-0.227
same,glycan array binding signal (z-score),[35],0.106
same,glycan array binding signal (z-score),[36],-0.048
same,glycan array binding signal (z-score),[37],-0.128
same,glycan array binding signal (z-score),[38],-0.271
same,glycan array binding signal (z-score),[39],-0.164
same,glycan array binding signal (z-score),[40],-0.153
same,glycan array binding signal (z-score),[41],-0.099
